Compound activity: PubChem BioAssay, several laboratories
AHR act: human AHR activation; P35869; AHR-responsive luciferase reporter cells, luminescence; activation, % at 5 µM; actives 2.5% (n = 320,000); in the data active means activation above about 47%;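 further: 0% = vehicle wells and 100% = reference agonist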
SUMO Mot1 rescue: blocks SUMOylation pathway, rescuing yeast Mot1-301 growth. S. cerevisiae Mot1-301 growth rescue, ATP luminescence, 38.5C; percent above DMSO median, 100 means doubled. growth rescue, % at 18.8 µM. actives 1% (n = 320,000). AID 2716;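 active means every valid replicate shows activation above 250% relative to neutral control wells; inactive means the rest, any valid replicate at or below 250%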;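 further: OY570 slx delta 5 strain wells were the positive control but not used for scaling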
VLA-4 inh: inhibition in a human VLA-4 binding assay; VLA-4 expressing cells, ligand binding flow cytometry; inhibition, % (about 7 µM as worked out from the volumes in the protocol); actives 0.2% (n = 330,000); AID 2557; in the data active means inhibition above about 50%
ALR inh: blocks human ALR sulfhydryl oxidase activity | P55789 | purified ALR, DTT oxidation, H2O2 HRP-luminol luminescence | inhibition, % (test concentration not listed) | actives 3.8% (n = 290,000);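 active means mean replicate inhibition above about 79%, with every replicate also reaching it, limit read from the data; inconclusive means only one of the two criteria met; inactive means mean below limit and not every replicate reaching it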
Target sequence (P55789 whole entry, looked up): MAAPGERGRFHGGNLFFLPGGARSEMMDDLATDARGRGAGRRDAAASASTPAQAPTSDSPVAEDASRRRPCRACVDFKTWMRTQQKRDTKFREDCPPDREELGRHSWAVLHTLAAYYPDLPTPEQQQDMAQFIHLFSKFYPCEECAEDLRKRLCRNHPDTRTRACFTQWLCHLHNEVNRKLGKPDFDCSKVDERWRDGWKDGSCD
Efflux pump mplx: antifungal efflux pump inhibition, Nile Red retention; S. cerevisiae Candida pump triplex; inhibition, % at 10 µM; actives 0.44% (n = 330,000); AID 485275;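 active means plate passing quality check with inhibition over a set limit, or well fluorescence over plate mean plus 4 SD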;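 further: Nile Red retained in pooled yeast measured as flow cytometry median fluorescence; 0% = buffer negative control and 100% = Enniatin B positive control; higher means more Nile Red kept so more efflux inhibition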
A1 inh: inhibitors of the anti-apoptotic protein A1, read as caspase activation; actives 0.066% (n = 330,000); MEF A1-2A-BIM cells, Caspase-Glo 3/7 luminescence, 3 h; percent of clofoctol response, vehicle zero; caspase activation, % (test concentration not listed);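 active means over half of replicate activation scores above 10%, or exactly half above 10 with the replicate mean above 10; inconclusive means replicate mean below 10 yet half the replicates above 10; inactive means over half of replicates below 10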
Starred values were filed as active, the others as inactive; i = inactive; ? = inconclusive; . = not tested or not shown. An excerpt weighted towards active compounds, which were near 7.2% of everything screened.

SMILES | AHR act | SUMO Mot1 rescue | VLA-4 inh | ALR inh | Efflux pump mplx | A1 inh
CN1C(=O)/C(=C/c2cn(CC(=O)N3CCCCC3)c3ccccc23)NC1=S | . | 7 | -2 | 0 | 0 | 0
O=C(NCc1n[nH]c(=S)n1-c1ccc(Br)cc1)c1ccc(S(=O)(=O)N2CCCC2)cc1 | 2 | 83 | 7 | 91* | 0 | 0
CC(C)(C)c1ccc(-c2c(C(=O)O)c(C(=O)O)c3n2CSC3)cc1 | -1 | 30 | -7 | 55 | 0 | 0
Nc1ccccc1OCP(=O)(c1ccccc1)c1ccccc1 | 4 | 5 | 6 | 96* | 0 | 1
COc1cc2c(cc1NC(=O)Nc1ccccc1)oc1ccccc12 | 48* | 38 | 7 | -11 | 0 | -1
CCCCNc1c(-c2ccc(-c3ccc(C(C)=O)cc3)c(OC)c2)nc2cnccn12 | 18 | 31 | -82 | . | 0 | -1
CCOc1ccc(C(=O)NCC(C)CN(C)C)cc1OCC (centres undefined) | 0 | -18 | 0 | -9 | 0 | 0
N#Cc1ccccc1NC(=S)NC(=O)c1cccs1 | 20 | 32 | 11 | 98* | 1 | 0
COc1ccccc1CN1CCCC(CN(CCN(C)C)C(=O)c2ccc(C)cc2)C1 (centres undefined) | 0 | 589 | 0 | -2 | 0 | -1
Cc1ccc2[nH]c(C)c(CCNC(=O)c3c(N)no[n+]3[O-])c2c1 | 26 | -11 | 5 | 99* | 0 | 1
COc1ccccc1C(=O)NCC(c1cccs1)N1CCc2ccccc21 (centres undefined) | 6 | -9 | 6 | 28 | 0 | 0
COC(=O)C1Cc2ccccc2CN1S(=O)(=O)c1ccc(F)cc1 (centres undefined) | 0 | 2 | -3 | -14 | 0 | 1
CCn1nnc(NC(=O)c2ccccc2Br)n1 | 6 | -8 | -1 | -3 | 0 | 0
CCOc1cc(/C=N\n2nnnc2N)ccc1O | 2 | 0 | -8 | 99* | 0 | 0
O=C(c1ccc(Cl)cc1)C(CN1CCCC1)c1ccccc1 (centres undefined) | -1 | -31 | 25 | 12 | 0 | 1
O=C(CSc1ncn[nH]1)Nc1cc(S(=O)(=O)N2CCCC2)ccc1Cl | -2 | -14 | 13 | -9 | 0 | 0
COc1ccc([N+](=O)[O-])c(S(=O)(=O)c2ccc(Cl)cc2)n1 | 1 | 68 | 24 | 75* | 0 | 0
CCOC(=O)c1cc(C#N)c(N2CCN(c3ccc(OC)cc3)CC2)[nH]c1=O | -2 | 31 | -3 | 93* | 0 | 0
Cc1nc(C(=O)NNC(=O)c2ccc(C(F)(F)F)cc2)cs1 | 0 | -15 | 4 | -6 | 0 | 0
Cc1cccc(NC(=O)CSCC(=O)OCc2ccccn2)c1 | 5 | 300 | 1 | 99* | 0 | 1
Cc1cccc(C)c1NC(=O)Cn1c(=O)n(CCCC(=O)NCc2ccco2)c(=O)c2sccc21 | 9 | -7 | 2 | 2 | 0 | 0
CC(C)(C)c1nnc2sc(SCC(=O)c3cccs3)nn2c1=O | 7 | -11 | 15 | 98* | 0 | 1
CN1C(=O)[C@H]2[C@@H](/C=C/c3ccccc3)N3C(=O)CN(Cc4ccc(-c5ccccc5)cc4)C(=O)[C@@]3(Cc3ccccc3)[C@H]2C1=O | -1 | 62 | 35 | -8 | 0 | 0
COc1ccc(OC)c(/C=N/N(CCC#N)C2=NS(=O)(=O)c3ccccc32)c1 | 8 | 6 | 2 | -6 | 0 | 0
CCCNC(=O)c1ccccc1NC(=O)c1ccc2c(c1)NC(=O)C(C)S2 (centres undefined) | 9 | 1 | -3 | 1 | 0 | 0
SMILES | AHR act | SUMO Mot1 rescue | VLA-4 inh | ALR inh | Efflux pump mplx | A1 inh
C=CCc1cccc(CNc2c(C)cc(C)cc2C)c1O | 1 | 387* | 0 | -3 | 0 | 0
C=CCn1c(C(C)NC(=O)c2cccc(C)c2)n[nH]c1=S (centres undefined) | 1 | 10 | 5 | 93* | 0 | 1
O=C1c2cccc3c(N4CCCCC4)ccc(c23)C(=O)N1c1ccccn1 | 0 | 2 | -8 | -20 | 0 | 0
CC(NC(=O)c1ccccc1)C(=O)N/N=C/c1ccco1 (centres undefined) | 1 | 1 | 6 | . | 0 | 0
COc1ccc(Oc2cn[nH]c2-c2ccc(OCC(=O)NN)cc2O)cc1 | 58* | -8 | 3 | . | 0 | 0
COc1ccc(NC(=O)Nc2ccon2)c(OC)c1 | 56* | -11 | -41 | -5 | 0 | -1
O=C(Nc1nccs1)c1ccc(-c2ccc([N+](=O)[O-])cc2)o1 | 6 | -1 | 4 | 14 | 0 | 0
CCCCN1c2cc(C)c(O)cc2C(C(=O)OCC)C1C (centres undefined) | 48* | 0 | 25 | 0 | 0 | 1
Cn1ccnc1SCC(=O)Nc1cccc(O)c1 | 2 | -34 | -6 | -10 | 0 | 1
COc1cccc(C2=Nn3c(nnc3-c3ccccc3O)SC2)c1 | 58* | -8 | 0 | . | 0 | -1
COc1ccc2[nH]c(C(=O)O)c(NC(=O)c3ccccc3[N+](=O)[O-])c2c1 | 0 | 4 | -13 | 13 | 0 | 0
Cc1ccc(NCc2ccc([N+](=O)[O-])s2)cc1 | 3 | i | -3 | 98* | 0 | -2
Cc1ccc(C2(C)NC(=O)N(CC(=O)Nc3ccccc3N3CCCC3)C2=O)cc1 (centres undefined) | 11 | 3 | 5 | 77* | 0 | 0
Cc1c(NC(=O)Nc2cc(Cl)ccc2Cl)c(=O)n(-c2ccccc2)n1C | 2 | -13 | 0 | -1 | 0 | 1
CC(C)(C)c1csc(NC(=O)CSc2nc3ccccc3c(=O)[nH]2)n1 | 0 | -8 | -4 | 94* | 0 | 0
Nc1ccc(NC(=O)c2cccc(C(=O)Nc3ccc(N)cc3Cl)c2)c(Cl)c1 | 6 | 1 | -16 | 99* | 0 | 1
Cc1ccc(NC(=O)c2cc(NC(=O)c3ccccc3C(=O)O)ccc2N2CCCCC2)cc1 | 12 | 14 | -3 | 99* | 0 | 0
COc1ccc(NC2C=CS(=O)(=O)C2)c(OC)c1 (centres undefined) | 0 | 0 | -3 | 85* | 0 | 0
N#C/C(=C\c1c[nH]c2ccccc12)C(=O)NC1CCCC1 | 64* | 35 | -38 | 96* | 0 | 2
C=CCn1c(N)c(C(=O)NCC2CCCO2)c2nc3ccccc3nc21 (centres undefined) | 30 | 3 | -11 | 44 | 0 | 0
CC(C)(C)c1cc(CSC(=S)NC2CCS(=O)(=O)C2)c(Br)c(C(C)(C)C)c1 (centres undefined) | 0 | 20 | 12 | . | 0 | -1
CCc1ccc(NC(=O)CSc2nc(=O)n(CCCN(C)C)c3c2CCC3)cc1 | 2 | -27 | -2 | 97* | 0 | 0
O=[N+]([O-])c1ccc(CNc2cccc(F)c2)s1 | 1 | -10 | -12 | -1 | 0 | 1
CC1CCN(Cc2ccc(NC(=O)CC3Oc4ccccc4NC3=O)cc2)CC1 (centres undefined) | 4 | -9 | 37 | 92* | 0 | 1
